TDP1 cell CPT: DT40-hTDP1 cell growth loss with CPT; 420,000 tested, 12% active; Potency, µM (highest dose often 46.2 µM), for the others: at the top dose activity change, negative = growth inhibition, hits mostly inhibitors; AID 686979; chicken DT40 Tdp1-/-;hTDP1 cells + 20 nM CPT, ATP luminescence, 48 h; also: potency is read from the fitted curve at half-maximal effect; nearly all actives have a fitted effect of over 55% in size
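Cell growth measured by CellTiter-Glo luminescence after a minimum 48 h, 37 C compound exposure with 20 nM CPT in Tdp1-knockout DT40 cells stably expressing hTDP1, seeded 400/well; qHTS titration format.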
TDP1 cell noCPT: qHTS for Inhibitors of human tyrosyl-DNA phosphodiesterase 1 (TDP1): qHTS in cells in absence of CPT; DT40 Tdp1-/- hTDP1 cells, no CPT, ATP luminescence, 48 h; Potency, µM (top dose mostly 46.2 µM), for inactives: top-dose activity change, negative = growth inhibition, hits mostly inhibitors; 420,000 tested, 15% active; AID 686978, 2013; also: potency is read from the fitted curve at half-maximal effect; nearly all actives have a fitted effect of over 55% in size
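Cells were dispensed at 400 per well, compounds added by pin tool, plates incubated ≥48 hr at 37 °C, then CellTiter-Glo added for 30 min at room temperature before luminescence reading. Line: DT40 Tdp1-/- complemented with hTDP1; camptothecin omitted.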
HT1080NT lethal: kills 2HG-producing HT-1080-NT fibrosarcoma cells; HT-1080-NT fibrosarcoma viability, CellTiter-Glo ATP luminescence, 48 h; Potency, µM (series often up to 46.1 µM), inactives show at the top dose activity, negative = less viability, most hits filed as cytotoxic; 360,000 tested, 1.6% active; AID 686970;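 also: NT is the 2HG producing partner of a matched IDH1 knockdown line; potency is read from the fitted curve at half-maximal effect; 0% = DMSO-treated cells and -100% = media-only wells without cells; nearly all actives have a fitted effect of over 55% in size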
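Viability by CellTiter-Glo luminescence after 48 h compound exposure at 37C of HT-1080-NT cells (750/well, RPMI, 5% FBS). % activity scaled between DMSO wells and medium-only wells, then curve-fitted and categorized by curve class.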
HT1080 IDH1KD tx: HT-1080 IDH1 knockdown cell toxicity (counter line). HT-1080 IDH1 knockdown viability, ATP luminescence, 48 h. Potency, µM (highest dose often 46.1 µM), for the others: at the highest dose activity, negative = toxicity, usual class: cytotoxic. 360,000 tested, 2% active. AID 686971;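 also: potency is read from the fitted curve at half-maximal effect; 0% = DMSO wells and -100% = cell-free medium wells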
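Viability of IDH1-knockdown HT-1080 fibrosarcoma cells was assessed by CellTiter-Glo after 48 h at 37 °C with titrated compound; concentration-effect curves were classified by fit quality and response size.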
IL-1B inflam inh: inhibitors of inflammasome signaling (IL-1 beta secretion); AID 743279; 360,000 tested, 4.7% active; THP-1 LPS/ATP IL-1B secretion, AlphaLISA, 16 h; hits give low values; activity change, % at 57.5 µM; in the data active = activity change below about -50%; inconclusive = mostly about -30% to -49%
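THP-1 cells pretreated 1 hr with compounds (up to 57.5 uM final), then stimulated with LPS (250 ng/mL final) plus ATP (1.25 mM final); secreted IL-1B measured by AlphaLISA after 16 hr, decreased signal indicating inhibition.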
Numbers without * were called inactive; i = inactive; ? = inconclusive; / = no result shown; [ ] = another dose, or the depositor's remark. Compounds with a hit are over-represented: about 19% of the library has one in this group of screens. Unless noted, calls follow the shape of the dose curve; as a rule, active = well fitted curve in the direction sought with a large enough effect; inconclusive = small, poorly fitted or top-dose-only effect, or another doubt; inactive = no such curve, though single readings can be large; an effect the other way counts as inactive or inconclusive. Unless noted, % is scaled to controls: 0 for no effect and ±100 for the full control effect.

SMILES | TDP1 cell CPT | TDP1 cell noCPT | HT1080NT lethal | HT1080 IDH1KD tx | IL-1B inflam inh
Cc1ccc(C)c(Cn2c3ccccc3c3cnn(CC(=O)NCCN4CCOCC4)c(=O)c32)c1 | 16µM* | 18µM* | ? | -15% | -25
CC(=O)c1cccc(OCC(O)CNCC2COc3ccccc3O2)c1 (centres undefined) | -1% | -16% | 0% | 2% | -21
O=C(COC(=O)c1cc(S(=O)(=O)N2CCOCC2)ccc1F)NCc1ccc2c(c1)OCO2 | -2% | 0% | 0% | 0% | -12
Cc1cc(F)ccc1NCc1ccc([N+](=O)[O-])cc1 | 7% | -1% | -22% | -19% | 0
O=C(Nc1cc(S(=O)(=O)N2CCCCC2)ccc1Cl)c1ccc(F)cc1 | 5% | -14% | -3% | -2% | -4
COc1cccc(C(=O)N(C)c2nnc(-c3ccncc3)s2)c1 | ? | -27% | -1% | 8% | -4
COc1ccc(C(=O)NCc2ccncc2)cc1S(=O)(=O)NCc1ccc(Cl)cc1 | -18% | 10% | -3%[9.24 µM] | 6% | 2
COc1ccccc1NC(=O)Nc1nc(C(N)Cc2ccccc2)cs1 (centres undefined) | 23µM* | 18µM* | 23µM* | ? | ?
O=C(C1CC(=O)N(C2CCCC2)C1)N1CCN(c2ccccc2)CC1 (centres undefined) | -6% | 0% | 17% | 27% | i
O=C(NCc1cc(C(F)(F)F)cc(C(F)(F)F)c1)c1cc(-c2cc(F)ccc2OCC2CCCO2)n[nH]1 (centres undefined) | -15% | 5% | 14% | 8% | 13
Cc1ccc(/C=N/Nc2nc(C)cc(C)n2)cc1 | 16% | ? | 4% | 5% | 4
COCCn1c(SCC(=O)c2c(C)[nH]c3ccccc23)nc2cc(C(=O)NC(C)C)ccc2c1=O | 12µM* | 16µM* | / | / | /
Cc1ccc(S(=O)(=O)N2CCN(C(=O)CCCOc3ccc(Cl)cc3C)CC2)cc1 | ? | ? | -5% | -13% | -62*
Cc1[nH]c2ccccc2c1CN1CCC(Cc2ccccc2)CC1 | 2.6µM* | 2.6µM* | ? | 23µM* | -85*
CSc1cccc(NC(=O)N2CCc3ccc(NC(=O)c4ccccn4)cc3C2)c1 | ? | 13µM* | ? | -19% | -9
C=C1C(=O)OC2CC1C(O)CC(C)=CCCC(C)=CC(O)CC2C (centres undefined) | 2.9µM* | 3.3µM* | 15µM* | 7.3µM* | -103*
C=CC(=O)Nc1ccc(N(C)c2ccnc(Nc3ccc(N4CCN(C)CC4)cc3)n2)cc1 | ? | 16µM* | -28% | -22% | -77*
Oc1ccc(Br)cc1C=Nc1ccc(Cl)cc1 | -7% | 19% | 0% | -6% | 0
O=C(/C=C/c1ccc(F)cc1)NC(=S)N1CCCCC1c1cccnc1 (centres undefined) | -3% | -15% | ? | 8% | -2
OCc1cnc(SCc2ccccc2)n1Cc1ccccc1 | ? | 16µM* | 4% | 9% | 16
CCOc1ccc(N(CC(=O)NCCc2ccc(C)cc2)S(=O)(=O)c2c(C)noc2C)cc1 | 23µM* | ? | -10% | -11% | ?
C1CCCCCC(NCCN2CCNCC2)CCCCC1 | 3.7µM* | 2.6µM* | 21µM* | 18µM* | ?
O=C1CN(C(=O)c2ccccc2Br)C(c2ccc(F)cc2)c2cc(F)ccc2N1 (centres undefined) | 4% | -29% | -10% | -3% | -11
COc1cc(C2C(C#N)=C(N)Oc3c2ccc2ccccc32)ccc1OCC(=O)Nc1cccc(C)c1 (centres undefined) | ? | 16µM* | -10% | -21% | 0
COC(=O)CNC(=O)c1sc2ncn(CC(=O)Nc3ccc(C)c(Cl)c3)c(=O)c2c1C | ? | -23% | -11% | -6% | -81*
SMILES | TDP1 cell CPT | TDP1 cell noCPT | HT1080NT lethal | HT1080 IDH1KD tx | IL-1B inflam inh
Cc1cc(N/N=C/c2ccccc2)nc(NCc2ccccc2)n1 | 4.6µM* | 2.6µM* | -20% | -5% | -4
COc1ccccc1N(Cc1cc(=O)[nH]c2ccccc12)C(C)=O | 6% | 11% | 0% | 8% | 27
CC(NC(=O)COc1ccccc1)C(=O)NCc1ccccc1Cl (centres undefined) | 0% | -2% | -2%[9.24 µM] | -3% | 0
CC(C)C(O)(c1ccccc1)C(CN1CCOCC1)c1ccccc1 (centres undefined) | ? | ? | 1% | 7% | 24
COc1cccc2[nH]c3c(N4CCC(C)CC4)ncnc3c12 | 26µM* | 18µM* | -6% | -19% | -52*
O=C(c1ccnc(-n2cnnn2)c1)N1CCOc2ccc(C(O)CCc3ccccc3)cc2C1 (centres undefined) | -29% | -19% | / | / | /
O=c1c(-c2cc(F)cc(F)c2)nc2cnc(N3CCOCC3)nc2n1CCc1ccccc1 | -1% | 16% | / | / | /
Cc1nn(-c2ccccc2)c(C)c1/C=N/Nc1nc2ccccc2[nH]1 | 18µM* | 23µM* | ? | 18µM* | -88*
O=C(CSc1nc2ncccc2[nH]1)Nc1cc(F)ccc1F | -3% | ? | / | / | /
COc1cccc(C(=O)NC(Cc2ccccc2)c2ccc3c(c2)OCCCO3)c1 (centres undefined) | ? | ? | 1% | -6% | -7
Cc1ccccc1-c1cccc([C@@H]2C[C@H]3C(CN2)CON3C)c1 (some centres undefined) | ? | -30% | 2% | 0% | 15
